Bioassay records as filed in PubChem.
Hits are enriched below; roughly 12% of the tested compounds scored in any of these assays.
SARS PLpro yeast: SARS-CoV PLP inhibition in yeast; S. cerevisiae expressing SARS-CoV PLpro, growth rescue; Potency, µM (series often up to 32.9 µM), for the others: at the highest dose activity, positive = growth rescue, most hits filed as activators; 330,000 tested, 0.19% active; calls by dose curve; note: 0% is about no effect; nearly all actives have a fitted effect of over 55% in size
AMA1-RON2 inh: inhibitors of Plasmodium falciparum AMA1-RON2 interaction | AlphaScreen AMA1-biotinylated RON2 peptide binding | Potency, µM (highest dose often 58.2 µM), for the others: top-dose activity change, negative = inhibition, hits mostly inhibitors | 360,000 tested, 0.2% active;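 note: 0% = vehicle wells and -100% = peptide control; nearly all actives have a fitted effect of over 45% in size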
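AMA1 (3D7) with his tag at 25 nM final met compounds first, then biotinylated RON2 peptide at 25 nM; detection used donor plus acceptor beads, 10 µg/mL apiece, read by AlphaScreen after 30 min at room temperature.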
Pf growth 48h: P. falciparum growth inhibition at 48 hours (one generation); Potency, µM (highest dose often 28.7 µM), for inactives: top-dose activity change, negative = inhibition, hits mostly inhibitors; 310,000 tested, 5.9% active; P. falciparum luciferase growth in erythrocytes, 48 h; note: % is set by controls: 0 for no effect and ±100 for the full control effect
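Luminescence readout; reporter = integrated firefly luciferase in P. falciparum. RBC culture at 2% hematocrit, 0.1% parasitemia final, 37 C/5% CO2; decreased signal taken as growth inhibition.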
HCV inh: HCV inhibition | 340,000 tested, 3.4% active | Potency, µM (highest dose often 41.8 µM), without a hit: top-dose activity change, negative = inhibition, most hits filed as inhibitors | Huh7.5.1 HCVcc-Cre infection, luciferase reporter, 44 h; note: % is set by controls: 0 for no effect and ±100 for the full control effect
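Reporter virus HCVcc-Cre (~0.5 moi) infects cells exposed to compound; seeding density 1,000 cells/well with 4 h settling beforehand. Luminescence, 15 sec read, taken 44 h post-infection following a 15 min RT substrate incubation.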
NS1 inh: influenza NS1 inhibition; Potency, µM (series often up to 46.1 µM), without a hit: top-dose activity, positive = more growth; 270,000 tested, 0.4% active; calls by dose curve; note: actives are rising curves; nearly all actives have a fitted effect of over 50% in size
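OD600 was taken as the measure of yeast growth restored by compound in an NS1-expressing S. cerevisiae strain. Cells had been washed out of glucose medium and diluted 1:100 into galactose -URA medium, pH 6.0.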
Pf growth 96h: inhibits malaria parasite growth, 96 h; 320,000 tested, 6.9% active; Potency, µM (titrated, usually from 28.7 µM), without a hit: at the top dose activity change, negative = inhibition, most hits filed as inhibitors; P. falciparum luciferase reporter growth, 96 h; note: % is set by controls: 0 for no effect and ±100 for the full control effect
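Infected RBCs, 2% Hct / 0.05% parasitemia final; luciferase-reporter P. falciparum; cpd 96 h, 37 C, 5% CO2; luciferase detection reagent; luminescence.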
Numbers without * were called inactive; [ ] = dose if it differs, or a comment. Unless noted, calls come from the whole dose curve; as a rule, active = well fitted curve in the direction sought with a large enough effect; inconclusive = small, poorly fitted or top-dose-only effect, or another doubt; inactive = no such curve, though single readings can be large; an effect the other way counts as inactive or inconclusive. Potency is the fitted concentration of half-maximal effect.

Cc1cc2cc(CNC(=O)c3cc4ccccc4o3)ccc2n1C was read as SARS PLpro yeast -13.8%, Pf growth 48h 11.7µM*, NS1 inh 11.7% and Pf growth 96h 14.7µM*.
`CC(C)C(NC(=O)c1ccc(Cl)c([N+](=O)[O-])c1)C(=O)NCc1ccccn1` (stereo not drawn) gave SARS PLpro yeast -4.2%, AMA1-RON2 inh 11.1% and HCV inh -1.6%.
CCc1noc(C)c1C(=O)N1CCC(CCC(=O)Nc2cccc(C)c2)CC1 was read as SARS PLpro yeast -3.2%, AMA1-RON2 inh 4.7%, Pf growth 48h -21.1%, HCV inh inconclusive, NS1 inh -17.5% and Pf growth 96h -23.2%.
Screening Cc1ccc(S(=O)(=O)N/N=C\c2ccc([N+](=O)[O-])o2)cc1 returned SARS PLpro yeast -28.8%, AMA1-RON2 inh -3.6%, Pf growth 48h 3.6%, HCV inh 12.6µM*, NS1 inh -11.5% and Pf growth 96h 5.4%.
CCn1c(/C=C/Nc2ccccc2)[n+](CC)c2cc(Cl)c(Cl)cc21 was read as SARS PLpro yeast 19.5%, AMA1-RON2 inh -9.5%, Pf growth 48h 7.38µM*, HCV inh inconclusive, NS1 inh -4.7% and Pf growth 96h inconclusive.
`COC(=O)CSc1ncnc2c(C)csc12` gave SARS PLpro yeast -0.3%, AMA1-RON2 inh inconclusive, Pf growth 48h 40.8%, HCV inh -4.9%, NS1 inh 0.4% and Pf growth 96h -13.1%.
COc1ccc(S(=O)(=O)N2CCCCC2)cc1C(=O)N1CCCC1 was read as SARS PLpro yeast -5.8%, AMA1-RON2 inh 5.9%, Pf growth 48h -6.9%, HCV inh -15.4%, NS1 inh 16.6% and Pf growth 96h 2.33µM*.
O=C(NCCN1CCN(Cc2ccccc2)CC1)c1ccc(CS(=O)(=O)c2ccc(Br)cc2)o1 was read as SARS PLpro yeast -1.3%, AMA1-RON2 inh -2.1%, Pf growth 48h inconclusive, HCV inh -15.4%, NS1 inh -11.2% and Pf growth 96h inconclusive.
For CC(=O)N1CCN(c2ccc(NCc3ccccc3)cc2)CC1 the results were SARS PLpro yeast -3.3%, AMA1-RON2 inh -13.5%, Pf growth 48h 43.5%, HCV inh -23.9% and NS1 inh 5.2%.
CCOc1ccc(OCCC(=O)Nc2ccc(N3CCOCC3)cc2N2CCOCC2)cc1 was read as AMA1-RON2 inh -12.7%.
`COc1cc2c(cc1OC)CN(C(=O)c1cc(S(=O)(=O)N3CCOCC3)c(Cl)cc1Cl)CC2` gave SARS PLpro yeast 0.2%, AMA1-RON2 inh -3.5%, Pf growth 48h inconclusive, HCV inh 25.1µM*, NS1 inh 4.0% and Pf growth 96h 5.22µM*.
For Fc1ccccc1Nc1nc2ccccc2n2nnnc12 the results were SARS PLpro yeast 3.5%, AMA1-RON2 inh 113.3%, HCV inh 4.7%, NS1 inh -7.5% and Pf growth 96h -0.6%.
Screening O=CN1Cc2[nH]c3ccccc3c2N(c2ccc(Cl)cc2)C1=O returned SARS PLpro yeast -2.6%, AMA1-RON2 inh 18.1%, HCV inh 0.3%, NS1 inh -3.7% and Pf growth 96h 9.28µM*.
CCCOC(=O)c1ccc(-c2c(C)noc2-c2ccc(OC)cc2O)o1 was read as SARS PLpro yeast -11.9%, AMA1-RON2 inh -9.7%, Pf growth 48h 0.738µM*, HCV inh inconclusive and NS1 inh -100.1%.
CCn1cc(/C=C(\NC(=O)c2ccc(OC)c(OC)c2)C(=O)N2CCN(C)CC2)c2ccccc21 was read as SARS PLpro yeast -1.4%, AMA1-RON2 inh -10.2%, Pf growth 48h inconclusive, HCV inh 15.0%, NS1 inh -2.6% and Pf growth 96h 10.4µM*.
COc1ccc(C)cc1NC(=O)CSc1nnc(-c2ccco2)n1N was read as SARS PLpro yeast 0.1%, AMA1-RON2 inh 3.5%, Pf growth 48h 3.1%, HCV inh 12.8%, NS1 inh 2.6% and Pf growth 96h 28.4%.
`Cc1cc(S(=O)(=O)N2CCCC2)ccc1OCC(=O)NCc1ccccn1` gave SARS PLpro yeast -2.3%, AMA1-RON2 inh 9.1%, Pf growth 48h -11.1%, HCV inh 6.1%, NS1 inh -5.4% and Pf growth 96h -1.4%.
`CCN(CCNC(=O)Nc1ccc(Cl)cc1)c1ccccc1` gave AMA1-RON2 inh -9.1%, Pf growth 48h inconclusive, HCV inh 14.1µM*, NS1 inh -27.8% and Pf growth 96h 188.6%.
Screening Cc1ccc(C)c(S(=O)(=O)N=Nc2c(O)[nH]c3ccccc23)c1 returned SARS PLpro yeast -0.3%, AMA1-RON2 inh 14.2%, Pf growth 48h 4.3%, HCV inh -0.6% and Pf growth 96h 48.6%[5.75 µM].
For COCCNC(=S)N/N=C(\C)c1ccccc1OC the results were SARS PLpro yeast 17.8%, AMA1-RON2 inh 41.5%[11.6 µM], Pf growth 48h inconclusive, HCV inh 15.1%, NS1 inh 17.8% and Pf growth 96h inconclusive.
`Cc1ccc(C)c(OCCC(=O)NNC(=O)c2cc(C)oc2C)c1` gave SARS PLpro yeast 2.3%, AMA1-RON2 inh 76.4%, Pf growth 48h inconclusive, HCV inh -4.4% and Pf growth 96h -18.7%.
For Cc1cc(NC2CCCCC2)nc(N2CCOCC2)n1 the results were SARS PLpro yeast -1.7%, AMA1-RON2 inh 13.6%, Pf growth 48h 2.0%, HCV inh inconclusive, NS1 inh 0.4% and Pf growth 96h 130.3%.
Screening COc1ccc(NC(=S)N2CCN(C(c3ccccc3)c3ccccc3)CC2)c(OC)c1 returned SARS PLpro yeast -2.3%, AMA1-RON2 inh -19.7%, Pf growth 48h 5.22µM*, HCV inh inconclusive, NS1 inh 10.2% and Pf growth 96h 72.0%.
Screening c1ccc2c(c1)nc(Nc1ccc3c(c1)OCO3)c1nnnn12 returned SARS PLpro yeast -8.1%, AMA1-RON2 inh 12.3%, Pf growth 48h 10.4µM*, HCV inh 11.7%, NS1 inh inconclusive and Pf growth 96h 64.6%.
`CCOC(=O)C1(Cc2cccc(Cl)c2)CCCN(C(=O)c2cn[nH]c2)C1` (stereo not drawn) gave AMA1-RON2 inh 17.7%, Pf growth 48h inconclusive, NS1 inh 4.4% and Pf growth 96h 7.2%.
Screening NC1=NC[C@@H](Cc2ccc(O)cc2)N1CCc1cccc2ccccc12 returned SARS PLpro yeast -0.6%, AMA1-RON2 inh 7.7%, Pf growth 48h 5.86µM*, HCV inh 20.7%, NS1 inh -8.8% and Pf growth 96h 1.85µM*.
